SARS 3CLpro inh: SARS-CoV 3CLpro protease inhibitors, primary screen, biochemical, quenched FRET; recombinant SARS-CoV 3CLpro, quenched FRET peptide cleavage; AID 1706, 2009; Replicase polyprotein 1ab (Severe acute respiratory syndrome coronavirus), P0C6X7; 290,000 tested, 0.14% active; inhibition, % at 6 µM; in the data active = inhibition above about 12%
RecA splice inh: Mtb RecA intein splicing inhibitors, primary screen, biochemical, fluorescence, HTS | Protein RecA (Mycobacterium tuberculosis (strain ATCC 25618 / H37Rv)), P9WHJ3 | cell-free RecA intein splicing | inhibition, % (test concentration not listed) | 290,000 tested, 0.75% active; in the data active = inhibition above about 30%;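 also: 0% = vehicle wells and 100% = reference inhibitor control wells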
Target sequence (P9WHJ3 whole entry, looked up, canonical isoform): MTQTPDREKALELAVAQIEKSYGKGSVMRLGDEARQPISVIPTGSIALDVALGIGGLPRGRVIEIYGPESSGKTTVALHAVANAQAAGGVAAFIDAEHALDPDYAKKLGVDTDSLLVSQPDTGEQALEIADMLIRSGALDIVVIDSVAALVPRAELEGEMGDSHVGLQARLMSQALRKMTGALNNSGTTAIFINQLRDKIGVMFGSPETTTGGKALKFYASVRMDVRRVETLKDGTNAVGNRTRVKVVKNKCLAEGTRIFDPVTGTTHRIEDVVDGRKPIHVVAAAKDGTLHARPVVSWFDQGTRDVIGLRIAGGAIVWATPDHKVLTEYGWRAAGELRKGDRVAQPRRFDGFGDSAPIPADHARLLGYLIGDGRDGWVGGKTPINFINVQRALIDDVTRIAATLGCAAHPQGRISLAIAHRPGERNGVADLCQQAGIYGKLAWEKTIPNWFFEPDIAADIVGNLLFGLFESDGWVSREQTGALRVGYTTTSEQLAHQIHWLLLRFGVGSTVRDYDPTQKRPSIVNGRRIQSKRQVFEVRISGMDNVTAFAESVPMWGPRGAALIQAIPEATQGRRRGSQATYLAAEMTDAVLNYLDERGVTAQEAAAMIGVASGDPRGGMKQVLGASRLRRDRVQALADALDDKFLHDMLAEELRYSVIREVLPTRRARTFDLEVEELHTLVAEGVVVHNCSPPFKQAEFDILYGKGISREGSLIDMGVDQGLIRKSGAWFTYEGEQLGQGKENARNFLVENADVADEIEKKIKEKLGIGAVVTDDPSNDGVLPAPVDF
Mtb FBA inh: Mtb FBA enzyme inhibitors, primary screen, biochemical, fluorescence, strain H37Rv. Fructose-bisphosphate aldolase (Mycobacterium tuberculosis (strain ATCC 25618 / H37Rv)), …. purified M. tuberculosis FBA, fluorescence read-out. inhibition, % at 1 µM. 360,000 tested, 2.3% active;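 also: 0% = vehicle and 100% = reference inhibitor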
GDH-TPI counter-1: GDH-TPI coupling enzyme inhibitors, primary screen, artefact control for M. tuberculosis FBA inhibitor project, biochemical, absorbance, full deck; 360,000 tested, 1.2% active; inhibition, % at 4.8 µM; GDH-TPI coupled enzyme counterscreen, NADH absorbance; AID 588335, 2011; in the data active = inhibition above about 30%;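 also: 0% = DMSO wells and 100% = wells lacking the enzyme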
CCHF vOTU inh: CCHFV vOTU protease inhibitors, primary screen, biochemical, Pep-AMC substrate, fluorescence. Crimean-Congo hemorrhagic fever virus L polyprotein viral ovarian tumor (vOTU) protease …. inhibition, % at 11.5 µM. 370,000 tested, 0.55% active; in the data active = inhibition above about 30%; also: 0% = vehicle wells with enzyme and 100% = no enzyme wells
VHR inh abs: VHR1 phosphatase inhibitors, primary screen, biochemical, absorbance, uHTS; AID 1654, 2009; inhibition, % at 13.3 µM; recombinant VHR phosphatase, pNPP absorbance; Dual specificity protein phosphatase 3 (Homo sapiens), P51452; 290,000 tested, 0.52% active; in the data active = inhibition above about 50%
Mtb FBA confirm: M. tuberculosis aldolase blockers, biochemical, fluorescence, strain H37Rv, confirmation. shares compounds with Mtb FBA inh. purified M. tuberculosis FBA, fluorescence read-out. inhibition, % at 1 µM. 5,600 tested, 78% active. AID 651616, 2012;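 also: 0% = vehicle wells and 100% = reference inhibitor wells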
GDH-TPI counter-2: GDH-TPI coupling enzyme inhibitors, artefact control for M. tuberculosis FBA inhibitor project, biochemical, fluorescence, high throughput | shares compounds with Mtb FBA inh | GDH-TPI coupled enzyme counterscreen | inhibition, % at 1 µM | 5,600 tested, 81% active | AID 652141, 2013; in the data active = inhibition above about 10%
GDH-TPI dose: GDH-TPI coupling enzyme inhibitors, dose response, artefact control for M. tuberculosis FBA inhibitor project, biochemical, fluorescence, IC50; IC50, µM; AID 652145, 2013; shares compounds with Mtb FBA inh; GDH-TPI coupled enzyme assay, artifact counterscreen; 170 tested, 79% active; call rule not given here
* marks the source's active call; other numbers are inactive results; x = not tested or not shown; + = active, no number. This is a sample that favours compounds with a hit; in the whole collection about 4.7% have one here. Rule as the data show it, unless noted: active = inhibition above about 27%; inactive = the rest.

SMILES	SARS 3CLpro inh	RecA splice inh	Mtb FBA inh	GDH-TPI counter-1	CCHF vOTU inh	VHR inh abs	Mtb FBA confirm	GDH-TPI counter-2	others
S=c1[nH]c2ccc(Cl)cc2[nH]1	2	3	2	13	10	4	x	x
CCC(CO)NC(=O)C1C=C2c3cccc4[nH]cc(c34)CC2N(C)C1 (configuration not stated)	-4	21	83*	10	-12	23	+	+
COC(=O)c1cc(NC(=O)CN(C)Cc2ccccc2)cc(C(=O)OC)c1	5	2	35*	14	-48	6	26	22*
CN(C)C1=NCCN1CC1CCCCC1	x	x	3	7	-4	x	x	x
COc1cccc(CNC(=O)[C@H]2CCCN2C(=O)[C@H]2CCCN2C(=O)c2c(F)cccc2F)c1	x	x	x	x	-3	x	x	x
C#CCOCC1CN(C)C(=O)O1 (configuration not stated)	x	x	4	6	-2	x	x	x
CN(CC(=O)Nc1ccc(Br)cc1)Cc1ccccc1	-2	4	1	2	2	14	x	x
Fc1ccc(Cc2nnc(-c3cccs3)o2)cc1	-5	0	0	2	2	9	x	x
O=C(NN=Cc1ccc(N(CCCl)CCCl)cc1)c1cccc([N+](=O)[O-])c1	x	x	-1	29	1	x	x	x
CC1CCc2c(sc(NC(=O)c3ccccc3C(=O)O)c2C#N)C1 (configuration not stated)	5	-1	0	4	7	15	x	x
O=C(NN=Cc1ccc(Cl)cc1Cl)C1CC1	x	x	-1	4	8	x	x	x
Cc1ccc(CNc2ncnc3ccc(-c4ccc(CO)o4)cc23)o1	x	x	81*	26	-33	x	8	-1
Nc1c(C(=O)NC2CCCC2)c2nc3ccccc3nc2n1N	0	-12	2	9	11	-8	x	x
CC(=O)NC(C)(c1ccccc1)c1nc(-c2cccc(C(F)(F)F)c2)cs1 (configuration not stated)	x	x	1	-5	7	x	x	x
Cc1c(CCC(=O)O)c(=O)oc2cc(OCc3ccccc3Br)ccc12	7	2	61*	9	-46	-10	99*	69*
Cc1nc2nc(COc3ccccc3)nn2c(C)c1Cl	0	x	39*	5	6	8	+	189*
Cc1cccc(CNC(=O)c2ccccc2NC(=O)C2=CSCCO2)c1	-4	-9	-1	11	13	19	x	x
O=c1oc2ccc3ccccc3c2cc1-c1nnc(-c2ccccc2)o1	-5	-366	51*	1	-21	11	39*	32*
Cc1csc(N/N=C/c2ccc([N+](=O)[O-])cc2)n1	-4	-2	-3	17	6	-8	x	x
Oc1oc(-c2cccc3ccccc23)nc1C=NCc1ccccc1	-7	x	x	x	x	x	x	x
CNc1cccc(-c2ccc(N3CCN(C)CC3)nc2)n1	x	x	54*	11	-43	x	17	0	GDH-TPI dose=3.5*
CC(=O)N1CCC2(CC1)CC(=O)c1cc(OCC(=O)N3CCCC3)ccc1O2	-3	-9	60*	9	-138	8	48*	45*
O=C(CCNC(=O)c1ccc(Cl)cc1)NC1CCCCCC1	x	x	0	4	0	x	x	x
O=C(c1cc2c(=O)n3ccccc3nc2s1)N1CCN(Cc2ccccc2)CC1	-2	-40	105*	3	-133	12	-3	-6
Cc1cn([C@H]2C[C@H](O)[C@@H](CCC(=O)NCCc3ccc4ccccc4c3)O2)c(=O)[nH]c1=O	x	x	0	x	-1	x	x	x
SMILES	SARS 3CLpro inh	RecA splice inh	Mtb FBA inh	GDH-TPI counter-1	CCHF vOTU inh	VHR inh abs	Mtb FBA confirm	GDH-TPI counter-2	others
CCN1CCN(S(=O)(=O)c2ccc(Cl)c(C(=O)NC3CC3)c2)CC1	x	x	0	10	-7	x	x	x
Cc1cc(OCC(=O)N2C[C@H]3C[C@@H](C2)c2cccc(=O)n2C3)c2c(C)cc(=O)oc2c1	2	-1	34*	17	10	21	+	+
CCOC(=O)c1[nH]c2ccc(OC)cc2c1NC(=O)CCN1CCCC(C)C1 (configuration not stated)	1	-1	35*	1	-15	2	+	+
Cc1cccn2c(=O)c3cc(C(=O)NC4CCCCC4)c(=N)n(Cc4ccccc4)c3nc12	-5	-466	62*	4	-40	-11	103*	89*
CC1CCN(C(=O)COC(=O)c2ccccc2NCCO)CC1	x	x	92*	14	-125	x	131*	112*
Cc1cccn2c(=O)c3cc(C(=O)NC4CCCC4)c(=N)n(C4CCCCC4)c3nc12	-10	-188	67*	6	-30	-4	14	3	GDH-TPI dose=0.77*
Cc1ccnc(SCc2cn3c(C)cc(C)nc3n2)n1	5	-2	100*	-5	-27	13	46*	48*
COc1ccc(-c2csc(NC(=O)CCN3C(=O)C4CC=CCC4C3=O)n2)cc1OC (configuration not stated)	x	0	-2	8	16	x	x	x
COc1ccc(CNS(=O)(=O)c2c(C(=O)N3CCCCCC3)c(C)n(C)c2C)cc1	-5	-2	1	-4	-2	-6	x	x
O=S(=O)(c1cccs1)N1CN(CC2CCCO2)c2nc3ccccc3nc21 (configuration not stated)	-5	0	51*	21	1	22	70*	58*
CCn1c(-c2cccs2)nc2ccccc21	2	0	58*	2	-11	9	123*	108*
CC(C)Cn1c(N)c(C(=O)NCC2CCCO2)c2nc3ccccc3nc21 (configuration not stated)	3	-436	85*	20	-93	19	60*	35*
c1ccc2c(NCCc3c[nH]c4ccccc34)c3ccccc3nc2c1	-1	2	39*	11	-20	x	116*	95*

Assay outcomes from PubChem BioAssay.
